From PubChem BioAssay
ERK AVP block = blocks ERK signaling stimulated by vasopressin; HEK293-V1b, vasopressin-stimulated pERK AlphaScreen; Potency, µM (doses to about 57.5 µM), for inactives: top-dose activity, negative = inhibition, hits mostly inhibitors; 72,000 tested, 0.99% active; further: potency means the concentration at half of the fitted maximal effect; on the % scale 0 is the no-effect control and ±100 the full control effect; nearly all actives have a fitted effect of over 55% in size
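V1b-HEK293 cells; cpd 30 min 37C; 25 nM vasopressin 5 min; lyse 10 min; AlphaScreen beads 5 hr RT. Normalized to DMSO basal and 25 nM vasopressin; AC50 by Hill fit.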
CRE Fsk mod = modulators of forskolin-stimulated CRE signaling in CHO cells; CHO CRE-bla reporter (cAMP response element driving beta-lactamase), forskolin EC10, beta-lactamase ratio; Potency, µM (titrated, usually from 38.2 µM), for the others: at the highest dose activity change, negative = inhibition, actives largely listed as activators; 71,000 tested, 2.5% active; active means well fitted activation curve with a large enough effect in the signal ratio, with a control signal flat, not every such curve was filed as active; inconclusive means small, poorly fitted or top-dose-only effect, or effect the other way, or a change in a side signal; the % refers to the signal ratio; further: potency means the concentration at half of the fitted maximal effect; % of control where 0% means no effect
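Reporter-gene assay: CHO cells with beta-lactamase behind cAMP responsive elements, co-treated with compound and EC10 NKH 477 for 3 hours at 37 degrees Celsius. Activity came from the 460/530 nm CCF4 emission ratio.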
HBB splicing = alters splicing of the hemoglobin beta chain; Potency, µM (titrated, usually from 46.1 µM), inactives show top-dose activation, hits mostly activators; 65,000 tested, 0.06% active; HBB splicing reporter cell assay, activation; EGFP reporter with mutant IVS2-654 intron; response scale: normalised to 500 nM splice-correcting PNA; further: potency means the concentration at half of the fitted maximal effect; 0% is about no effect
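HeLa cells stably expressing EGFP interrupted by mutant beta-globin intron 2 (IVS2-654), 500/well in 2% FCS. Treated with compound for 2 days at 37C. Splicing correction scored as total well GFP intensity (488 nm excitation, 500-520 nm emission); 500 nM antisense PNA served as control.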
GFP derepression = epigenetic modulators derepressing GFP locus in mouse cells; mouse C127i GFP locus derepression, cytometry, 30 h; Potency, µM (series often up to 46.1 µM), inactives show at the top dose GFP derepression (activation); 68,000 tested, 0.09% active; further: % of control where 0% means no effect
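Read-out is the number of GFP-positive cells, scored as fluorescent objects 20 to 120 um wide, reflecting derepression of a silenced CMV-GFP reporter in murine C127i cells after 30 h compound exposure at 37 C.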
IkB signaling = IkB pathway inhibition in ABC-DLBCL cells. Potency, µM (highest dose often 57.1 µM), without a hit: top-dose IkBa stabilization activation. 110,000 tested, 0.04% active. ABC-DLBCL IkBa-CBG/CBR dual luciferase ratio, 4 h; response scale: scaled: untreated 0%, proteasome inhibitor 100%; active means well fitted curve in the direction sought with a large enough effect in the signal ratio, not every such curve was filed as active; inconclusive means small, poorly fitted or top-dose-only effect, or a change in a side signal; the % refers to the signal ratio;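 further: potency means the concentration at half of the fitted maximal effect; the direction sought is a rising ratio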
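In this assay, an IκBα–CBG68 fusion accumulates when IKK-driven degradation is blocked; native CBR normalizes for cell number. OCI-Ly3 cells were treated 4 h with compound and doxycycline, then green and red light read after Chroma-Glo addition.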
CHO tox 24h = CHO cell toxicity at 24 h by ATP luminescence. 120 tested, under 10 active. activity, negative = viability loss, % at 46.1 µM. shares compounds with CRE Fsk mod. CRE-bla CHO viability, ATP luminescence, 24 h
CHO via 40h = CHO cell toxicity at 40 h by ATP luminescence; CRE-bla CHO viability, ATP luminescence, 40 h; shares compounds with CRE Fsk mod; Potency, µM, inactives show max response, actives largely listed as inhibitors; 120 tested, under 10 active
CREB luc CRC = confirmation of CRE signaling potentiators in HEK293 CREB reporter cells; HEK293 CRE-luc2P, NKH477 EC10 potentiation, luminescence, 4 h; shares compounds with CRE Fsk mod; 120 tested, 80% active; Potency, µM (top dose mostly 38.3 µM), for the others: top-dose activity, positive = activation, usual class: activators
The depositor's hits bear a star; ? = inconclusive; nt = no result shown; ! = repeats disagree; [ ] = remark or other dose. This is one part of a sample in which hits are shown more often than they occur. Unless noted, the call rests on the fitted dose curve; in most records, active means well fitted curve in the direction sought with a large enough effect; inconclusive means small, poorly fitted or top-dose-only effect, or another doubt; inactive means no such curve, though single readings can be large; an effect the other way counts as inactive or inconclusive.

SMILES | ERK AVP block | CRE Fsk mod | HBB splicing | GFP derepression | IkB signaling | CHO tox 24h | CHO via 40h | CREB luc CRC
CN(C)c1nc(N)nc(CSc2n[nH]c(-c3ccccc3)n2)n1 | -25% | 1.6µM* | -1% | -1% | 2% | -6 | -28% | 13µM*
COc1ccc([C@@H]2CNC(=O)C2)cc1OC1CCCC1 | -11% | 0.01µM*! | 0%[20.6 µM] | 1% | 0% | -6 | -12% | 0.028µM*
CN1C(=O)NC(c2ccccc2)C2=C1CN(Cc1ccccc1)C2=O (configuration not stated) | nt | nt | nt | -3%[20.6 µM] | nt | -3 | -1% | 21%
O=C(Nc1nc2ccc(Cl)cc2s1)c1ccc(Br)o1 | -9% | ? | 2%[0.0738 µM] | -5% | ? | nt | nt | nt
CCN(CC)c1nc2ccccc2n2cnnc12 | -6% | 13µM* | 1% | -2% | 0% | -11 | ? | 13µM*
Fc1cc(F)c2ncc3c(-c4ccccc4)nn(-c4cccc(Cl)c4)c3c2c1 | nt | nt | nt | nt | -2% | nt | nt | nt
COC(=O)c1ccc(CSc2ccc3nnc(-c4cccc(F)c4)n3n2)o1 | nt | 7.9µM* | 0% | nt | ? | -14 | -18% | 13µM*
COc1ccccc1-c1ccc2ncnc(NCCNC(C)=O)c2c1 | 18% | 3% | -1% | -1%[9.22 µM] | 3%[11.4 µM] | nt | nt | nt
Cc1nnc(SCC2=C(C(=O)O)N3C(=O)C(NC(=O)Cn4cnnn4)[C@@H]3SC2)s1 (some centres not stated) | -3% | nt | nt | nt | nt | nt | nt | nt
COc1cc(N=C(N)N=C(N)N)c2ncccc2c1 | -16%[11.5 µM] | 3%[7.6 µM] | 4%[9.22 µM] | 10%[9.22 µM] | 0%[11.4 µM] | nt | nt | nt
CC1=C(/C=C/C(C)=C/C=C/C(C)=C/C=C/C=C(C)/C=C/C=C(C)/C=C/C2=C(C)C(=O)C(O)CC2(C)C)C(C)(C)CC(O)C1=O (configuration not stated) | -9% | nt | nt | nt | nt | nt | nt | nt
COc1ccccc1CNC(=O)COc1cc(=O)n(C)c2ccccc12 | nt | nt | nt | nt | 1% | nt | nt | nt
COc1ccc(OC)c(C2=Nn3c(nnc3-c3ccco3)SC2)c1 | nt | nt | nt | 23%[20.6 µM] | nt | nt | nt | nt
COCCCn1c2nc3ccccc3nc2c2c(=O)n(-c3ccccc3OC)c(C)nc21 | nt | nt | nt | 6%[20.6 µM] | nt | nt | nt | nt
CCOc1cc(C2c3c(oc4cc(C)c(Cl)cc4c3=O)C(=O)N2Cc2ccco2)ccc1O (configuration not stated) | -10% | 13µM* | 0% | 6% | 1% | -21 | -25% | 0.79µM*
Cc1cc(Nc2ccc3ccccc3c2)n2ncnc2n1 | nt | nt | nt | -2%[20.6 µM] | nt | -17 | -26% | -24%
CCNC(=O)c1cc2c(=O)n3cccc(C)c3nc2n(CCc2ccccc2)c1=N | nt | nt | nt | 0%[20.6 µM] | nt | nt | nt | nt
Fc1ccc(C2=Nn3c(Cc4ccccc4)nnc3SC2)cc1 | -17% | 16% | -5% | 0% | -1% | -5 | -10% | 13µM*
Cc1ccc2c(C)nc(Nc3nc(CSc4nnnn4-c4ccccc4)cc(=O)[nH]3)nc2c1 | -15% | ? | 0%[57.5 µM] | 4% | 0% | -14 | -29% | 3.2µM*
C#CCOC(=O)NC(/C=C/CCCC)c1ccccc1 (configuration not stated) | 0% | 10% | 1% | nt | nt | nt | nt | nt
CSc1ccc(C2Nc3ccccc3-c3cc(C)nn32)cc1 (configuration not stated) | 11% | 20% | 0%[57.5 µM] | -2% | ? | nt | nt | nt
COc1cc(C2NC(=O)NC(C)=C2C(=O)OC(C)(C)C)ccc1OCC(N)=O (configuration not stated) | -14% | -4% | nt | -3% | -1% | 7 | -2% | 13µM*
C=CCn1c(SCC(=O)Nc2sccc2C(N)=O)nc2sc(C)c(C)c2c1=O | 10% | 2µM* | 0%[57.5 µM] | -2% | 0% | ? | ? | 4µM*
Cc1nc(SCC(=O)N2CCCc3ccccc32)c2oc3ccccc3c2n1 | -23% | 0.5µM* | -1%[0.369 µM] | -2% | -1% | -17 | -27% | 4µM*
CC[C@]1(O)C[C@@H]2CN(CCc3c([nH]c4ccccc34)[C@](C(=O)OC)(c3cc4c(cc3OC)N(C=O)[C@H]3[C@@](O)(C(=O)OC)[C@H](C(=O)OC)[C@@]5(CC)C=CCN6CC[C@]43[C@H]65)C2)C1 | 3% | 0.5µM* | nt | -1% | 1% | -22 | ? | 8%
SMILES | ERK AVP block | CRE Fsk mod | HBB splicing | GFP derepression | IkB signaling | CHO tox 24h | CHO via 40h | CREB luc CRC
O=C(Nc1ccccc1Br)N1CCN2CCCCC2C1 (configuration not stated) | nt | nt | nt | nt | 0% | nt | nt | nt
COc1ccc(-c2c3c(=O)n(C)c(=O)n(C)c3c3nnc4ccccc4n23)cc1 | -6% | -14% | 6% | ? | 2% | nt | nt | nt
COC(=O)C(C(=O)OC)C1O[C@@]23COCCC2(C)C3c2ccccc21 (some centres not stated) | 29%[11.5 µM] | nt | 1%[9.22 µM] | nt | nt | nt | nt | nt
CCOc1ccc(-n2nc(CO)c(C(=O)NCCCc3ccccc3)n2)cc1 | nt | nt | nt | nt | 0% | nt | nt | nt
COc1ccccc1C(=O)Nc1c(C(=O)c2ccccc2)oc2ccccc12 | nt | nt | nt | nt | -2% | nt | nt | nt
O=C(O)c1ccc(CO)o1 | 11% | -10% | 0% | nt | 0% | nt | nt | nt
COC(=O)C1CCN(C(c2ccccc2Cl)c2sc3nc(-c4ccco4)nn3c2O)CC1 (configuration not stated) | nt | nt | nt | nt | -1% | nt | nt | nt
